# Screens: PubChem BioAssay, National Center for Advancing Translational Sciences (NCATS)
# An excerpt weighted towards active compounds, which were near 2.8% of everything screened.
# KDM5B inh: Primary screen for KDM5B Histone Demethylases FDH-coupled qHTS. AID 1347165, 2019. Lysine-specific demethylase 5B (Homo sapiens), Q9UGL1. KDM5B demethylase, FDH-coupled NADH fluorescence (FDH is formaldehyde dehydrogenase). 220,000 tested, 2.6% active. Potency, µM (doses to about 57.7 µM), hits mostly inhibitors; active = well fitted inhibition curve with a large enough effect; inconclusive = small, poorly fitted or top-dose-only effect; inactive = no such curve, though single readings can be large or run the other way; also: nearly all actives have a fitted effect of over 70% in size
#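 KDM5BΔAP (200 nM final) in 50 mM HEPES pH 7.5, 0.01% Tween-20 was preincubated 10 min at RT with compound over a concentration range. Substrate mix (H3K4me3 12.5 µM, α-KG 25 µM, Fe²⁺, ascorbate, NAD⁺, FDH) was added, and NADH fluorescence change over 30 min gave dose-response curves.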
# IP6K1 inh: Primary qHTS assay for small molecule inhibitors of Inositol hexaphosphate kinase 1 (IP6K1); 140,000 tested, 0.81% active; IP6K1 kinase, ADP-Glo luminescence, 2 h; hits give low values; activity change, % (series mostly up to about 58 µM); Inositol hexakisphosphate kinase 1 (Homo sapiens), Q92551; in the data active = activity change below about -25%
#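 ADP-Glo luminescence measures ADP made by human IP6K1 during a 2 h RT reaction with ATP/IP6 (mix at 1.3 mM/130 uM); top library doses 57.5 and 19.1 uM final.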
# Numbers stand for hits; . = inactive; ? = inconclusive; / = not tested or not shown.
SMILES,KDM5B inh,IP6K1 inh
Cc1ccc(NC(=O)CN2C(=O)CN=C(c3ccc(F)cc3)c3c2sc(C)c3C)cc1,.,/
COc1ccc(-c2cnc3[nH]cc(CC(=O)N4CCN(C)CC4)c3c2)cc1OC,?,.
COc1cc2c(cc1Oc1cccc(N(C)C)c1)NC(=O)C21CCN(c2ncc(F)cn2)CC1,31.6µM,.
CCOC(=O)[C@H]1CN(C(=O)CC2CCCC2)[C@]2(C)C(=O)Nc3ccccc3[C@H]12,/,.
COc1ccc(-c2cc([C@H]3CN4CC[C@H]3C[C@@H]4CNC(=O)N3CCOCC3)nc(C)n2)cc1OC,22.4µM,.
N#Cc1cccc(-c2ccc3n(c2=O)C[C@H]2C[C@@H]3CN(C(=O)c3ccc(F)cc3)C2)c1,31.6µM,.
COc1cc2c(cc1OCc1ccncc1)NC(=O)C21CCN(c2ccccn2)CC1,28.2µM,.
COc1cc2c(cc1OC1CCCC1)NC(=O)C21CCN(c2ncc(C(C)C)cn2)CC1,35.5µM,.
COc1cc2c(cc1Oc1cccc(N(C)C)c1)NC(=O)C21CCN(c2ncccn2)CC1,?,.
COc1cc2c(cc1OCc1ccccc1)NC(=O)C21CCN(Cc2ccccn2)CC1,.,.
CC[C@@H](C)[C@H]1C(=O)O[C@H](C(C)C)C(=O)N(C)[C@@H]([C@@H](C)CC)C(=O)O[C@H](C(C)C)C(=O)N(C)[C@@H]([C@H](C)CC)C(=O)O[C@H](C(C)C)C(=O)N1C,/,.
CC(C)OC(=O)c1ccnc2cc(C(OCCN3CCCCC3)c3ccccc3Cl)sc12 (centres undefined),/,.
CCc1cnc(N2CCC3(CC2)C(=O)Nc2cc(Oc4ccccc4)c(OC)cc23)nc1,31.6µM,.
CCc1cnc(N2CCC3(CC2)C(=O)Nc2cc(OC4CCCC4)c(OC)cc23)nc1,35.5µM,.
CC(=O)OC1CC(O)C2(C)C(CC(OC(C)=O)C3(C)C2CCC2(C)C(c4ccoc4)C(=O)C4OC423)C1(C)C (centres undefined),/,.
CCCN(CCC)[C@@H]1CCc2ccc3[nH]c(C#N)cc3c2C1,/,.
O=C(Nc1ccccc1)N1C[C@@H]2C[C@H](C1)c1c(-c3cncnc3)ccc(=O)n1C2,.,.
COc1cccc(-c2cnc3[nH]cc(CC(=O)N4CCN(C)CC4)c3c2)c1,35.5µM,.
CCOC(=O)[C@H]1CN(C(=O)OCC(C)(C)C)[C@]2(C)C(=O)N(CCO)c3ccccc3[C@H]12,/,.
COc1cc2c(cc1OCc1ccccc1)NC(=O)C21CCN(c2nc(C)cnc2C)CC1,28.2µM,.
COc1cc2c(cc1OC1CCCC1)NC(=O)C21CCN(c2ncc(F)cn2)CC1,?,.
CN1CCN(C(=O)Cc2c[nH]c3ncc(-c4ccnn4C)cc23)CC1,?,.
O=C(Cc1cccc(Cl)c1)N1CCN(Cc2ccccc2-c2cccnc2)CC1,/,.
N#Cc1cccc(-c2ccc3n(c2=O)C[C@H]2C[C@@H]3CN(C(=O)Nc3ccccc3)C2)c1,35.5µM,.
Cc1ccc(Cn2nc(C(=O)N[C@@H]3C(C)(C)[C@@H]4CC[C@@]3(C)C4)cc2-c2ccc(Cl)c(C)c2)cc1,/,.
SMILES,KDM5B inh,IP6K1 inh
Cc1nc(-c2ccc(N(C)C)cc2)cc([C@H]2CN3CC[C@H]2C[C@@H]3CNC(=O)C2CC2)n1,?,.
N#Cc1cccc(-c2ccc3n(c2=O)C[C@H]2C[C@@H]3CN(C(=O)CSCC(=O)O)C2)c1,35.5µM,.
CSCC(=O)Nc1ccc2n(c1=O)C[C@H]1C[C@@H]2CN(C(=O)COc2ccccc2)C1,?,.
COc1ccccc1-c1cc([C@H]2CN3CC[C@H]2C[C@@H]3CNC(=O)N2CCOCC2)n(C)n1,.,.
N#Cc1ccc(C(=O)N2C[C@@H]3C[C@H](C2)c2c(-c4ccccc4F)ccc(=O)n2C3)cc1,?,.
Cc1nc(-c2ccccc2Br)cc([C@H]2CN3CC[C@H]2C[C@@H]3CNC(=O)Nc2ccccc2)n1,?,.
Cc1nc(-c2cccs2)cc([C@H]2CN3CC[C@H]2C[C@@H]3CNC(=O)c2ccc(N(C)C)cc2)n1,.,.
Cc1nc(-c2ccc(N(C)C)cc2)cc([C@H]2CN3CC[C@H]2C[C@@H]3CNC(=O)C(C)(C)C)n1,31.6µM,.
Cc1nc(-c2ccc(N(C)C)cc2)cc([C@H]2CN3CC[C@H]2C[C@@H]3CNC(=O)N2CCOCC2)n1,28.2µM,.
COc1cc2c(cc1Oc1ccccc1)NC(=O)C21CCN(Cc2cccnc2)CC1,.,.
COc1cc2c(cc1OC1CCCC1)NC(=O)C21CCN(c2ncccn2)CC1,.,.
CN1C2CCC1CC(OC(=O)N1Cc3ccccc3NC1=O)C2 (centres undefined),/,.
COc1ncccc1-c1cnc2[nH]cc(CC(=O)N3CCN(C)CC3)c2c1,35.5µM,.
COc1cc2c(cc1OCc1ccncc1)NC(=O)C21CCN(Cc2ccccc2O)CC1,.,.
